In PubChem BioAssay AID504339 (National Center for Advancing Translational Sciences (NCATS), 2011):
About 17,000 (4.4%) of roughly 390,000 compounds were called active. Where a call stands in place of a potency, no number is given. About 8% were inconclusive and are not listed. Calls come from the whole dose curve; as a rule, active = well fitted inhibition curve with a large enough effect; inconclusive = small, poorly fitted or top-dose-only effect; inactive = no such curve, though single readings can be large or run the other way. The full list was thinned out, with actives kept by preference.

Target: Lysine-specific demethylase 4A (Homo sapiens) (UniProt O75164)
Experiment: qHTS Assay for Inhibitors of JMJD2A-Tudor Domain; note: nearly all actives have a fitted effect of over 50% in size
Settings: AlphaScreen JMJD2A-Tudor / H3K4me3 peptide binding; series mostly up to 114 µM
Potency is the fitted concentration of half-maximal effect.

Chain of Lysine-specific demethylase 4A (Homo sapiens) (O75164 whole entry, looked up, the tested form may be a part): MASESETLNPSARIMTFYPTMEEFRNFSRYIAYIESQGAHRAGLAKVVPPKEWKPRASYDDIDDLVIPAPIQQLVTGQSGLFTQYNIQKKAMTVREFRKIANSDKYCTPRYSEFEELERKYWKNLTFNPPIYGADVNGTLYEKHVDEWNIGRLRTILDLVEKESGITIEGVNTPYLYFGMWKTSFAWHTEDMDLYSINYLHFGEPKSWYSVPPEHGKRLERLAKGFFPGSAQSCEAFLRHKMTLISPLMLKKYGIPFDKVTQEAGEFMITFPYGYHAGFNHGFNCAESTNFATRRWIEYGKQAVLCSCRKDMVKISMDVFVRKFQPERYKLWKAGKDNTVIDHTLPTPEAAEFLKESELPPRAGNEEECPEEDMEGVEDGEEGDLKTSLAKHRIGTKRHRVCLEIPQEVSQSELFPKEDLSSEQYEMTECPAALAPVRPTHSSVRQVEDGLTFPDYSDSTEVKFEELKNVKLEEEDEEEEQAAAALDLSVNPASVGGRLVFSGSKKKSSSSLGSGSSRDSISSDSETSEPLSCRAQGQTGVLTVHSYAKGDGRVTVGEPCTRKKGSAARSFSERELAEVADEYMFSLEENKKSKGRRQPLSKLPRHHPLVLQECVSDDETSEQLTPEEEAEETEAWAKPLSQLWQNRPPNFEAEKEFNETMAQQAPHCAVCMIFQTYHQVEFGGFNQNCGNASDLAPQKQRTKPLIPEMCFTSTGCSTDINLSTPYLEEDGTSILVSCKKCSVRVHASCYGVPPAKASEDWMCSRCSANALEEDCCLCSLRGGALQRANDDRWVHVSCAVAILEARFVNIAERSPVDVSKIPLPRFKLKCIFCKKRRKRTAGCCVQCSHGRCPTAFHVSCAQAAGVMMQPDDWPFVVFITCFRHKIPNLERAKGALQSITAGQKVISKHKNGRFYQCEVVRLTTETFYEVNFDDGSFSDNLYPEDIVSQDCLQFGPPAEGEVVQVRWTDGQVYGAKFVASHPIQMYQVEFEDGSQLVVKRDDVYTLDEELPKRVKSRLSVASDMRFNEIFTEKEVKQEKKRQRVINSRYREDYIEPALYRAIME

Compound	Potency
CC1(C)CC(=O)C=C(N2CCOCC2)C1	inactive
CCOc1cccc(/C(O)=C2/C(=O)C(=O)N(CCOC)C2c2ccncc2)c1 (stereo unspecified)	inactive
Cc1cc(N2CCN(c3cccc(C(F)(F)F)c3)CC2)n2nc(-c3ccccc3)nc2n1	inactive
O=C(Cc1ccccc1)NNC(=O)C1CCN(c2ncccn2)CC1	inactive
CCN(CC)P(=O)(/C(Cl)=C\Nc1c(C)n(C)n(-c2ccccc2)c1=O)N(CC)CC	15.8 µM (active)
Cn1nnnc1SCCCNCc1cccc(OCc2ccc(Cl)cc2)c1	inactive
c1ccc(Cn2nnc3c(N4CCCCC4)ncnc32)cc1	inactive
CCNC(=O)CC1C(=O)N(c2ccc(F)cc2)C(=O)N1Cc1ccc(C)cc1 (stereo unspecified)	inactive
COc1cc(OC)c(NC(=O)Cc2ccc(-n3c(C)nc4cccnc43)cc2)cc1Cl	inactive
Cc1cc(C)cc(NC(c2nnc(-c3cccc(F)c3)o2)c2ccc(F)cc2Cl)c1 (stereo unspecified)	inactive
COc1cc(NS(=O)(=O)c2cccs2)cc(OC)c1	inactive
Cc1cc(C)nc(S/C=C/C(=O)c2ccccc2)n1	inactive
O=C(Cc1ccccc1)Nc1ccc(NC(=O)c2cccnc2)cc1	inactive
Cc1cccc(N2CCN(C(=O)CCn3c(=O)c4cccn4c4cccnc43)CC2C)c1 (stereo unspecified)	inactive
Cc1cccc(N2CCN(C(=O)c3ccc(Nc4nc5ccccc5n5nnnc45)cc3)CC2)c1C	inactive
CN(C)Cc1c(C#N)c2ccccc2n1C	inactive
COc1ccccc1CNC(=O)C(=O)NCC(c1ccco1)S(=O)(=O)c1ccc(F)cc1 (stereo unspecified)	inactive
CCCCC(CC)CNCc1cccn1CCN1CCOCC1 (stereo unspecified)	28.2 µM (active)
COC(=O)Cc1cc(=O)oc2c(C)c(O)ccc12	inactive
Cc1ccc(S(=O)(=O)NCCSc2ccccc2)cc1[N+](=O)[O-]	inactive
Cc1cccc(NC(=O)N2CCN(C)c3ncccc32)c1C	inactive
CCC(=O)N1CCc2cc(CNC(=O)Nc3ccccc3Cl)ccc21	inactive
O=C(CCc1nc(CN2CCN(S(=O)(=O)c3ccc(F)cc3)CC2)no1)N1CCCCC1	inactive
CCCn1c2ccccc2c2cnn(CC(=O)N(CC)c3cc(C)ccc3C)c(=O)c21	inactive

Compound	Potency
CCc1cc2c(cc(C(=O)OC)n2Cc2nc(-c3ccc(C)cc3)oc2C)s1	inactive
COc1cccc(OC)c1OCCN1CCN(C(=O)c2ccco2)CC1	inactive
CC(O)CN(Cc1ccc(Cl)cc1)CC(C)O (stereo unspecified)	8.91 µM (active)
COc1ccc(CCNC(=O)c2cnc3sc(N4CCCCCC4)nn3c2=O)cc1OC	inactive
COc1ccc(S(=O)(=O)NCc2cccn2Cc2cccc(C)c2)cc1Cl	inactive
Cc1ccc(C(=O)Nc2c(C(=O)NC(C)(C)C)oc3ccccc23)cc1	inactive
COc1ccc(NC(=O)CSC2=Nc3ccccc3C3=NC(CC(=O)NCc4ccccc4OC)C(=O)N23)cc1Cl (stereo unspecified)	inactive
Cc1nnc(NCc2ccccc2)c2c1nnn2Cc1ccc(F)cc1	inactive
COc1ccc(/C=C2/C(=O)N(c3ccccc3)N=C2C)c(OC)c1	15.8 µM (active)
COc1ccc2c(c1)c(=Cc1ccc(N(C)C)cc1)c1cc(-c3ccccc3)[n+](C)n12	22.4 µM (active)
Cc1nn(C(C)C(=O)NCCc2ccccc2)c(=O)c2c1sc1ccccc12 (stereo unspecified)	inactive
CCOC(=O)c1ccc(NC(=O)CC2C(=O)N(c3cccc(OC)c3)C(=O)N2C2CCCCC2)cc1 (stereo unspecified)	inactive
Cc1ccc(C2C=C(c3ccc(Cl)cc3)Nc3nc(NC(=O)CCC(=O)O)nn32)cc1 (stereo unspecified)	79.4 µM (active)
Cc1ccc2nc(COc3ccc(NC(=O)COc4ccccc4F)cc3)cc(=O)n2c1	inactive
C=Cc1ccc(C(=O)N2CCCC(CCC(=O)N3CCN(c4ccccn4)CC3)C2)cc1 (stereo unspecified)	56.2 µM (active)
Cc1ccc(C(=O)NCCc2nnc(SCC(=O)Nc3cccc(C(=O)O)c3)n2C)cc1	inactive
CCOc1ccc(-n2c(SCC(N)=O)nnc2-c2ccco2)cc1	20 µM (active)
CCN(Cc1ccccc1)Cc1c(O)ccc2c(=O)c(-c3ccc(Cl)cc3Cl)coc12	inactive
CCc1nc(-c2cc(S(=O)(=O)N3CCN(c4ccc(OC)cc4)CC3)ccc2OC)no1	79.4 µM (active)
CCOC(=O)c1cccc(NS(=O)(=O)c2cn(C)c(C)n2)c1	inactive
CSCCC(NC(=O)c1cc([N+](=O)[O-])cc([N+](=O)[O-])c1)c1nc2ccccc2[nH]1 (stereo unspecified)	inactive
Cc1ccc(CNC(=O)c2cccnc2Cl)cc1	inactive
O=C(CCSCc1cccc(F)c1)NCc1ccccc1	inactive
Cc1ccc(N2CC(C(=O)Nc3ccc(S(=O)(=O)N4CCCC4)cc3)CC2=O)cc1C (stereo unspecified)	inactive

Compound	Potency
C/C(=N\Nc1ccc(Cl)nn1)c1ccccc1O	inactive
CCOc1ccccc1NC(=O)c1ccc2c(c1)CCN2S(=O)(=O)c1ccc(C)cc1	inactive
COc1ccc(C2/C(=C(/O)c3ccccc3)C(=O)C(=O)N2C)c(OC)c1 (stereo unspecified)	inactive
CCN(CC)CCNC(=O)CN1N=C(c2ccc(OC)cc2)CCC1=O	inactive
CC1CC(C)CN(CCOc2cccc3ccccc23)C1 (stereo unspecified)	inactive
CCCCCCCCOC1OC(CO)C(O)C(O)C1NC(C)=O (stereo unspecified)	79.4 µM (active)
O=C(CSc1n[nH]c(-c2ccccc2)n1)N1CCCCC1	inactive
CCOc1ccc(CCNC(=O)c2c(C)oc3ncn(C)c(=O)c23)cc1	inactive
CCOC(=O)NNc1cc(C(F)(F)F)ccn1	inactive
CCOC(=O)c1cc(OC(=O)c2ccccc2Cl)n(-c2ccccc2)n1	inactive
COc1ccc(C(F)(F)F)cc1NC(=O)c1sc2nc(-c3cccs3)ccc2c1N	inactive
CCC(Sc1nc2n[nH]c(C)c2c(=N)n1-c1ccccc1Cl)C(=O)N(CC)CC (stereo unspecified)	inactive
COc1ccc(-c2nc(CN3CCC(C(=O)NCc4ccccc4)CC3)c(C)o2)cc1OC	inactive
CC(=O)N=c1ncn(CC(COC(C)=O)OC(C)=O)c2nc[nH]c12 (stereo unspecified)	inactive
CCOC(=O)C1CCN(Cc2ccc(-c3ccccc3)cc2)CC1	17.8 µM (active)
O=C(CC1N=C2c3ccccc3N=C(SCc3cccc(Cl)c3)N2C1=O)NCc1ccc2c(c1)OCO2 (stereo unspecified)	inactive
CCOc1ccccc1C(=O)NCc1ccc2c(c1)CCN2C(=O)c1ccc(F)cc1	inactive
Cn1c(=O)n(Cc2c(F)cccc2Cl)c(=O)c2c1nc1n2CCN1c1ccc(F)cc1	inactive
CCCc1cc(=O)oc2c(C)c(O)c(CN3CCCCC3)cc12	inactive
Cc1c(-c2nsc(NC(=O)c3cccc(Cl)c3)n2)nnn1-c1ccccc1C(F)(F)F	inactive
Cc1ccc(NC(=O)c2cc3cc(C)ccc3n2C)cc1	inactive
CCOc1ccc(NC(=O)CCS(=O)(=O)c2cccc3nsnc23)cc1	inactive
CCOC(=O)Cc1csc(NC(=O)CSc2ccc(Br)cc2)n1	inactive
Cc1cccc(-c2nc(SCc3ccc(Br)cc3)n3[nH]c(=O)cc3n2)c1	inactive

Compound	Potency
CCOC(=O)c1c(NC(=O)CSc2nnc(Cc3csc(N)n3)n2C)sc(C)c1C	39.8 µM (active)
O=C(NCCc1ccc(Cl)cc1)c1cccc(N2CCCC2=O)c1	inactive
CC(=O)N1CCc2c(sc(NC(=O)CCS(=O)(=O)c3ccccc3)c2C#N)C1	inactive
Cc1ccc(C)c(N2CCN(C(c3ccccc3)c3nnc(-c4ccccc4)o3)CC2)c1 (stereo unspecified)	inactive
O=C(Nc1ccc(-n2ccnc2P(=O)(O)c2ccccc2)cc1)c1ccccc1Br	8.91 µM (active)
Clc1ccc(-n2nnnc2CN2CCCCC2)cc1Cl	inactive
CCOc1ccc(-n2c(SCC(=O)NCc3ccccc3)nc3n[nH]c(C)c3c2=N)cc1	inactive
CCc1ccc(CNC(=O)C2CCN(c3nn4cc(-c5ccc(F)cc5)nc4s3)CC2)cc1	inactive
COc1ccc(CCNc2ncnc3onc(-c4ccc(Cl)cc4)c23)c(OC)c1	inactive
O=C(Cn1cnc2c(OCc3ccccc3)ncnc21)NCc1nc2ccccc2[nH]1	56.2 µM (active)
Cc1nnc(C)n1-c1ccc(C(=O)Nc2cccc(Br)c2)cc1	inactive
COc1ccc(-c2nc3scc(CCNS(=O)(=O)c4cc(F)ccc4OC)n3n2)cc1OC	inactive
CCOC(=O)c1cccc(NC(=O)c2ccc(F)cc2F)c1	inactive
CCc1ccccc1NC(=O)c1cnn(-c2ccc(F)cc2)c1C1CCNCC1	inactive
COc1cccc(-c2nnc3n(CCc4ccccc4)c(=O)c4ccccc4n23)c1O	inactive
Cc1c(N=Nc2ccc(N(C)C)cc2)c(=O)n(-c2ccccc2)n1C	inactive
Cc1ccccc1-c1nc2scc(CCNC(=O)C(=O)Nc3ccc(F)cc3F)n2n1	inactive
CCCOc1ccc(C2c3c(-c4ccccc4O)n[nH]c3C(=O)N2Cc2cccnc2)cc1 (stereo unspecified)	inactive
COC(=O)CN1C(=O)C(O)=C(C(C)=O)C1c1ccc([N+](=O)[O-])cc1 (stereo unspecified)	31.6 µM (active)
CCOC(=O)c1c(C)oc2nc(C)nc(N3CCN(c4ccc(OC)cc4)CC3)c12	39.8 µM (active)
Cc1ccc(C)c(N2CCN(C(=O)Cn3nc(C)c4sc5ccccc5c4c3=O)CC2)c1	12.6 µM (active)
CCN1/C(=C\c2ccc3ccccc3[n+]2CC)Sc2cc(C)ccc21	20 µM (active)
COc1ccc(C)cc1-n1c(-c2ccc(C)cc2)cc2c1CC(C)(C)CC2=O	inactive
Cc1ccc(Cn2c(CNC(=O)Cc3cccc(C)c3)nc3cccnc32)cc1	inactive
